In PubChem BioAssay (EPA / NIEHS):
Active and inactive are the calls of the source. Rule for the calls: active = hit-call score of the fitted dose curve at least 0.9, where 1 is the maximum; inactive = score below 0.9.

Experiments:
Conditions in all cases: mRNA level, 48 h; actives raise or lower the signal
[1] = read-out: Fatty Acid-Binding Protein 1 (FABP1), FABP1 (gene 2168); test: LTEA_HepaRG_FABP1: Life Technologies and Expression Analysis (LTEA) Assay for Fatty Acid-Binding Protein 1 (FABP1) using HepaRG (AID 2283494)
Method in brief: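 Differentiated human HepaRG cells were exposed in duplicate for 48 h in serum-free induction medium to 8-point half-log concentration series topping at 100 uM in 0.5% DMSO. FABP1 mRNA measured by TaqMan qRT-PCR, normalized to ACTB/GAPDH/POLR2A; bidirectional fit versus DMSO.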

[2] = read-out: Cytochrome P450 4A22 (Homo sapiens) (UniProt Q5TCH4); test: LTEA_HepaRG_CYP4A22: Life Technologies and Expression Analysis (LTEA) Assay for Cytochrome P450 4A22 (CYP4A22) using HepaRG (AID 2283495)
Method in brief: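 Differentiated HepaRG cells in serum-free induction medium exposed 48 h in duplicate to eight half-log concentrations up to 100 uM in 0.5% DMSO. CYP4A22 mRNA quantified by TaqMan qRT-PCR, normalized to ACTB, GAPDH and POLR2A; bidirectional fit versus DMSO.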

[3] = read-out: Glutathione S-Transferase (GSTA2), GSTA2 (gene 2939); test: LTEA_HepaRG_GSTA2: Life Technologies and Expression Analysis (LTEA) Assay for Glutathione S-Transferase (GSTA2) using HepaRG (AID 2283497)
Method in brief: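 Human HepaRG cells, plated 48 h, then exposed in serum-free induction medium for 48 h to eight half-log concentrations up to 100 uM in 0.5% DMSO, duplicate. GSTA2 mRNA by qRT-PCR, normalized to ACTB/GAPDH/POLR2A; bidirectional fit versus DMSO.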

[4] = read-out: Glutamate-cysteine ligase catalytic (GCLC), GCLC (gene 2729); test: LTEA_HepaRG_GCLC: Life Technologies and Expression Analysis (LTEA) Assay for Glutamate-cysteine ligase catalytic (GCLC) using HepaRG (AID 2283498)
Method in brief: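 Differentiated human HepaRG cells, plated 48 h then switched to serum-free induction medium, were exposed in duplicate for 48 h to 8 half-log concentrations topping at 100 uM in 0.5% DMSO. GCLC mRNA was quantified by qRT-PCR against ACTB, GAPDH and POLR2A.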

[5] = read-out: growth arrest and DNA damage 45 (GADD45G), GADD45G (gene 10912); test: LTEA_HepaRG_GADD45G: Life Technologies and Expression Analysis (LTEA) Assay for growth arrest and DNA damage 45 (GADD45G) using HepaRG (AID 2283499)
Method in brief: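 Differentiated human HepaRG cells, 48 h post-plating, exposed 48 h in serum-free induction medium to 8 half-log concentrations (top 100 uM, 0.5% DMSO) in duplicate. GADD45G mRNA measured by Fluidigm TaqMan qRT-PCR, normalized to ACTB, GAPDH, POLR2A; bidirectional fit versus DMSO.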

[6] = read-out: Glutathione S-transferase M3 (GSTM3), GSTM3 (gene 2947); test: LTEA_HepaRG_GSTM3: Life Technologies and Expression Analysis (LTEA) Assay for Glutathione S-transferase M3 (GSTM3) using HepaRG (AID 2283501)
Method in brief: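 Differentiated human HepaRG cells were exposed in duplicate for 48 h in serum-free induction medium, 8 points from 100 uM top in half-log steps, 0.5% DMSO. GSTM3 mRNA was measured by TaqMan qRT-PCR, normalized to ACTB, GAPDH and POLR2A; bidirectional fit versus DMSO.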

[7] = read-out: Heat shock 70 kDa protein 1 (HSPA1A), gene 3303; test: LTEA_HepaRG_HSPA1A: Life Technologies and Expression Analysis (LTEA) Assay for Heat shock 70 kDa protein 1 (HSPA1A) using HepaRG (AID 2283502)
Method in brief: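 HSPA1A induction in human HepaRG liver cells is measured after 48 h of chemical treatment (100 uM maximum, 0.5% DMSO vehicle). Expression comes from qRT-PCR normalized to endogenous controls.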

[8] = read-out: Hypoxia-inducible factor 1-alpha (Homo sapiens) (UniProt Q16665); test: LTEA_HepaRG_HIF1A: Life Technologies and Expression Analysis (LTEA) Assay for Hypoxia-inducible factor 1 (HIF1A) Trancription factor using HepaRG (AID 2283503)
Method in brief: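 HepaRG, 48 h exposure, 8-pt half-log series from 100 uM, 0.5% DMSO vehicle, duplicates. Readout: HIF1A transcript by qRT-PCR (Fluidigm array), housekeeping-normalised. Bidirectional curve fit vs DMSO baseline.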

[9] = read-out: 3-Hydroxy-3-Methylglutaryl-CoA Synthase 2 (HMGCS2), HMGCS2 (gene 3158); test: LTEA_HepaRG_HMGCS2: Life Technologies and Expression Analysis (LTEA) Assay for 3-Hydroxy-3-Methylglutaryl-CoA Synthase 2 (HMGCS2) using HepaRG (AID 2283504)
Method in brief: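 Human HepaRG cells in serum-free induction medium were exposed in duplicate for 48 h to 8-point half-log series from 100 uM top in 0.5% DMSO. HMGCS2 mRNA measured by TaqMan qRT-PCR, normalised to ACTB, GAPDH, POLR2A; bidirectional fit versus DMSO.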

[10] = read-out: HGF (gene 3082); test: LTEA_HepaRG_HGF: Life Technologies and Expression Analysis (LTEA) Assay for Hepatocyte Growth Facto (HGF) using HepaRG (AID 2283505)
Method in brief: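 Differentiated HepaRG cells in serum-free induction medium exposed 48 h in duplicate, 8 half-log concentrations from 100 uM in 0.5% DMSO. HGF mRNA by qRT-PCR, normalised to ACTB, GAPDH, POLR2A; bidirectional fitting.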

[11] = read-out: Insulin Like Growth Factor 1 (IGF1), IGF1 (gene 3479); test: LTEA_HepaRG_IGF1: Life Technologies and Expression Analysis (LTEA) Assay for Insulin Like Growth Factor 1 (IGF1) using HepaRG (AID 2283506)
Method in brief: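 Using human HepaRG liver cells, IGF1 transcript induction or suppression is measured 48 h after dosing across eight concentrations capped at 100 uM. Values derive from bidirectional concentration-response fitting with DMSO as baseline.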

[12] = read-out: Intercellular Adhesion Molecule 1 (ICAM1), ICAM1 (gene 3383); test: LTEA_HepaRG_ICAM1: Life Technologies and Expression Analysis (LTEA) Assay for Intercellular Adhesion Molecule 1 (ICAM1) using HepaRG (AID 2283507)
Method in brief: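 Differentiated human HepaRG cells in serum-free induction medium exposed 48 h in duplicate to 8 half-log concentrations (top 100 uM, 0.5% DMSO). ICAM1 mRNA quantified by TaqMan qRT-PCR, normalized to ACTB, GAPDH and POLR2A; bidirectional fitting versus DMSO.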

[13] = read-out: Insulin-like growth factor-binding protein 1 (IGFBP1), IGFBP1 (gene 3484); test: LTEA_HepaRG_IGFBP1: Life Technologies and Expression Analysis (LTEA) Assay for Insulin-like growth factor-binding protein 1 (IGFBP1) using HepaRG (AID 2283508)
Method in brief: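 HepaRG cells, plated 48 h then switched to serum-free induction medium, exposed in duplicate for 48 h to 8-point half-log series from 100 uM in 0.5% DMSO. mRNA measured by qRT-PCR, normalized to ACTB/GAPDH/POLR2A; bidirectional fit versus DMSO.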

[14] = read-out: Interleukin 6 (IL6), IL6 (gene 3569); test: LTEA_HepaRG_IL6: Life Technologies and Expression Analysis (LTEA) Assay for Interleukin 6 (IL6) using HepaRG (AID 2283509)
Method in brief: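 Differentiated human HepaRG cells, plated 48 h then switched to serum-free induction medium, were exposed in duplicate for 48 h to eight half-log concentrations up to 100 uM in 0.5% DMSO. IL6 mRNA measured by qRT-PCR, normalized to ACTB/GAPDH/POLR2A.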

[15] = read-out: Interleukin 6 Receptor (IL6R), IL6R (gene 3570); test: LTEA_HepaRG_IL6R: Life Technologies and Expression Analysis (LTEA) Assay for Interleukin 6 Receptor (IL6R) using HepaRG (AID 2283510);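 for AC50: TaqMan qRT-PCR signal normalized to ACTB GAPDH and POLR2A housekeeping genes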
Method in brief: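 Concentration-response in human liver HepaRG cells: eight concentrations from 100 uM downward by half-logs, 48 h exposure, 0.5% DMSO vehicle. IL6R mRNA change measured by qRT-PCR and fitted in both directions relative to vehicle.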

[16] = read-out: Potassium channel subfamily K member 1 (KCNK1), KCNK1 (gene 3775); test: LTEA_HepaRG_KCNK1: Life Technologies and Expression Analysis (LTEA) Assay for Potassium channel subfamily K member 1 (KCNK1) using HepaRG (AID 2283511)
Method in brief: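 Differentiated human HepaRG cells in serum-free induction medium were exposed in duplicate for 48 h to 8 half-log concentrations up to 100 uM in 0.5% DMSO. KCNK1 mRNA was measured by TaqMan qRT-PCR, normalized to ACTB, GAPDH and POLR2A, and fitted bidirectionally versus DMSO.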

[17] = read-out: Keratin 19 (KRT19), KRT19 (gene 3880); test: LTEA_HepaRG_KRT19: Life Technologies and Expression Analysis (LTEA) Assay for Keratin 19 (KRT19) using HepaRG (AID 2283512)
Method in brief: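 Differentiated HepaRG cells in serum-free induction medium, exposed 48 h in duplicate to 8 half-log concentrations up to 100 uM in 0.5% DMSO. KRT19 mRNA by qRT-PCR, normalized to ACTB, GAPDH, POLR2A; bidirectional fit vs DMSO.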

[18] = read-out: Glutamate-cysteine ligase regulatory (GCLM), GCLM (gene 2730); test: LTEA_HepaRG_GCLM: Life Technologies and Expression Analysis (LTEA) Assay for Glutamate-cysteine ligase regulatory (GCLM) using HepaRG (AID 2283500)
Method in brief: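 Human liver HepaRG cultures receive test chemicals for 48 hours at up to 100 uM in 0.5% DMSO. GCLM expression is measured by qRT-PCR and analysed for increases or decreases against vehicle.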

[19] = read-out: Cytochrome P450 7A1 (Homo sapiens) (UniProt P22680); test: LTEA_HepaRG_CYP7A1: Life Technologies and Expression Analysis (LTEA) Assay for Cytochrome P450 7A1 (CYP7A1) using HepaRG (AID 2283496)
Method in brief: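 Gene expression endpoint in human HepaRG liver cells treated for 48 h with test chemicals (up to 100 uM, 0.5% DMSO). Values come from bidirectional concentration-response fitting versus DMSO.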

Measured: AC50

Hypoxia-inducible factor 1-alpha (Homo sapiens), sequence (Q16665 whole entry, looked up): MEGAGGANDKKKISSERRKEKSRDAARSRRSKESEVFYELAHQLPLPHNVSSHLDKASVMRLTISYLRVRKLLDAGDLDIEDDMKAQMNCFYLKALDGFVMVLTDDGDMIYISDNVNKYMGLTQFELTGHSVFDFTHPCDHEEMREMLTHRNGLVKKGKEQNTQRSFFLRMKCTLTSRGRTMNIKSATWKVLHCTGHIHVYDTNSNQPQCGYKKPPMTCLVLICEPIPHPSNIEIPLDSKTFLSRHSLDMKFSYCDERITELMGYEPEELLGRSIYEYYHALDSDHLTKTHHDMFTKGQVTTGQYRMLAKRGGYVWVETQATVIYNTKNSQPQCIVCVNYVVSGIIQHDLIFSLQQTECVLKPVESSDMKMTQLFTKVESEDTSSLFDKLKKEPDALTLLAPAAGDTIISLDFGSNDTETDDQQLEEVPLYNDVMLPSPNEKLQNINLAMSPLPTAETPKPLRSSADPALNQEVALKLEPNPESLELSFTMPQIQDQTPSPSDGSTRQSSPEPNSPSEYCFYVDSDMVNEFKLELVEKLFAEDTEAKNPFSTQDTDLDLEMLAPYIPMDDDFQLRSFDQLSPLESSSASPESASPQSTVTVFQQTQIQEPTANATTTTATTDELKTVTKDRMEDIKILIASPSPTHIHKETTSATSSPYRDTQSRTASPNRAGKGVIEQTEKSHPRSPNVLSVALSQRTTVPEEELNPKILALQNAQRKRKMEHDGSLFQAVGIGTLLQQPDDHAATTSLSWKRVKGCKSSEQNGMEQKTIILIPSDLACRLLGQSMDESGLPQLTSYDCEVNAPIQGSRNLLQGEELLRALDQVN

CC(=O)S[C@H](C(=O)N[C@H]1Cc2ccccc2[C@H]2CCC[C@@H](C(=O)O)N2C1=O)C(C)C
not listed: [18] | [19]
inactive: all other assays above

CCCCCCC(CCCCCCCCCCC(=O)OCC(COC(C)=O)OC(C)=O)OC(C)=O (centres undefined)
not listed: [12] | [19]
inactive: all other assays above

CCCCC(CC)COP(=O)(OCC(CC)CCCC)OCC(CC)CCCC (centres undefined)
not listed: [18] | [19]
inactive: all other assays above

O=C1OC(c2ccc(O)cc2)(c2ccc(O)cc2)c2ccccc21
active: [3] 78.5 µM | [4] 32 µM | [6] 50 µM | [7] 50 µM | [9] 67.6 µM | [10] 79.4 µM | [15] 50 µM
not listed: [8] | [18] | [19]
inactive: all other assays above

Cc1occc(=O)c1O
not listed: [8] | [18] | [19]
inactive: all other assays above

NC=O
not listed: [12] | [19]
inactive: all other assays above

S=c1[nH]c2ccccc2s1
not listed: [12] | [18]
inactive: all other assays above

C=CCCCCCCCCCCCC
not listed: [12] | [19]
inactive: all other assays above
